Source: PubChem BioAssay (National Center for Advancing Translational Sciences (NCATS))
RORg inh – qHTS for inhibitors of ROR gamma transcriptional activity | Nuclear receptor ROR-gamma (Mus musculus), P51450 | Drosophila S2 Gal4-RORgamma UAS-luciferase reporter, 20 h | Potency, µM (top dose mostly 53.6 µM), without a hit: at the highest dose activity change, negative = inhibition, actives largely listed as inhibitors | 310,000 tested, 5.4% active | AID 2551, 2010; further: nearly all actives have a fitted effect of over 60% in size
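Stably transfected Drosophila Schneider cells are the test system, with ROR gamma fused to Gal4 and luciferase under UAS control; luminescence is read after 20 hr of 700 uM copper sulfate induction at ambient temperature.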
12-LOX inh – Primary qHTS assay for inhibitors of human arachidonate 12S-lipoxygenase (ALOX12): Round 2 | purified 12hLO, xylenol orange hydroperoxide absorbance | Polyunsaturated fatty acid lipoxygenase ALOX12 (Homo sapiens), P18054 | Potency, µM (doses to about 108 µM), inactives show at the highest dose activity change, negative = inhibition, most hits filed as inhibitors | 580,000 tested, 1.1% active
Target sequence (P18054 whole entry, looked up): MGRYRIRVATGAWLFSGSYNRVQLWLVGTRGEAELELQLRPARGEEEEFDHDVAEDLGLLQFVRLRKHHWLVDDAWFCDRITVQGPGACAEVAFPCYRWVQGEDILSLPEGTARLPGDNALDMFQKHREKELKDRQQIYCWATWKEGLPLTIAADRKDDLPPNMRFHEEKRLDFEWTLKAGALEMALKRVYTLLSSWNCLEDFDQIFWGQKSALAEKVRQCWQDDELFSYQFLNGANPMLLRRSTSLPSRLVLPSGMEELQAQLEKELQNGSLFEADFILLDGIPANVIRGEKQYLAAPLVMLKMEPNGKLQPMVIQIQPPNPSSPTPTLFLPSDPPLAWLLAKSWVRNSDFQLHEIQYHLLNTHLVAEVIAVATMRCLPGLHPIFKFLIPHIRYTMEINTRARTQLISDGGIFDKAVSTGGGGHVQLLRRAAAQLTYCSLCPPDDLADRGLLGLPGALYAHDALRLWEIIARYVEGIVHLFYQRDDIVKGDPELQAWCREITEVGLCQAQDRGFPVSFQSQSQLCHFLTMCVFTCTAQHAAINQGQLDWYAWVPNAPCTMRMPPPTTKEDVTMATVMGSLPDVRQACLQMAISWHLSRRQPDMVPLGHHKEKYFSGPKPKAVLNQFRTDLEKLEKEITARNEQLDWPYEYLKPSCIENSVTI
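Purified human 12hLO at 150 nM in 25 mM Hepes, 0.01% Triton X-100, pH 7.0, preincubated 15 min at room temperature with compound. Reaction started with 40 uM arachidonic acid, 30 min at room temperature. Hydroperoxide measured by Fe-xylenol orange, 573/405 nm absorbance ratio.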
DT40 TDP1 no CPT – qHTS for Inhibitors of human tyrosyl-DNA phosphodiesterase 1 (TDP1): qHTS in cells in absence of CPT | DT40 Tdp1-/- hTDP1 cells, no CPT, ATP luminescence, 48 h | Potency, µM (titrated, usually from 46.2 µM), without a hit: at the highest dose activity change, negative = growth inhibition, actives largely listed as inhibitors | 420,000 tested, 15% active | AID 686978, 2013; further: nearly all actives have a fitted effect of over 55% in size
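Growth kinetics read by CellTiter-Glo luminescence after ≥48 hr at 37 °C. Cells: DT40 Tdp1-/- stably carrying human TDP1, 400 per well, compound exposure in the absence of CPT (DMSO vehicle).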
VP16 counter – VP16 counterscreen qHTS for inhibitors of ROR gamma transcriptional activity | Drosophila S2 Gal4-VP16 UAS-luciferase, luminescence, 20 h | Potency, µM (top dose mostly 53.6 µM), for the others: top-dose activity, negative = inhibition, usual class: inhibitors | 310,000 tested, 3.5% active | AID 2546, 2010;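 further: Gal4-VP16 expression switched on by copper sulfate through the metallothionein promoter; nearly all actives have a fitted effect of over 50% in size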
ELG1 repair inh – qHTS screen for small molecules that inhibit ELG1-dependent DNA repair in human embryonic kidney (HEK293T) cells expressing luciferase-tagged ELG1. HEK293T ELG1-luciferase reporter, luminescence, 16 h; DNA damage induced by 5-fluorouridine. Potency, µM (titrated, usually from 46.1 µM), for inactives: top-dose activity change, negative = inhibition, hits mostly inhibitors. 330,000 tested, 2.3% active. AID 504467, 2011; further: nearly all actives have a fitted effect of over 55% in size
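DMSO vehicle served as the neutral condition. Each well held 2,000 cells given 5-fluorouridine plus compound; after 16 hr at 37 °C/5% CO2, ONE-Glo was added and luciferase measured 30 min later.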
DT40 TDP1 CPT – qHTS for Inhibitors of human tyrosyl-DNA phosphodiesterase 1 (TDP1): qHTS in cells in presence of CPT | chicken DT40 Tdp1-/-;hTDP1 cells + 20 nM CPT, ATP luminescence, 48 h | Potency, µM (top dose mostly 46.2 µM), for the others: top-dose activity change, negative = growth inhibition, actives largely listed as inhibitors | 420,000 tested, 12% active | AID 686979, 2013; further: nearly all actives have a fitted effect of over 55% in size
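Chicken DT40 Tdp1-/- cells complemented with human TDP1, 400 cells/well, exposed to compounds plus 20 nM camptothecin for at least 48 h at 37 C; viability read as ATP content by CellTiter-Glo luminescence.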
Active calls of the source: *; ? = inconclusive; . = not tested or not shown; [ ] = remark or other dose. A selection: hits, their analogues and other compounds. The true share with any hit is near 15%. The call rests on the fitted dose curve; in most records, active means well fitted curve in the direction sought with a large enough effect; inconclusive means small, poorly fitted or top-dose-only effect, or another doubt; inactive means no such curve, though single readings can be large; an effect the other way counts as inactive or inconclusive. On the % scale 0 is the no-effect control and ±100 the full control effect; potency means the concentration at half of the fitted maximal effect.

SMILES | RORg inh | 12-LOX inh | DT40 TDP1 no CPT | VP16 counter | ELG1 repair inh | DT40 TDP1 CPT
CCOC(=O)c1c(C)[nH]c(C(=O)N/N=C\c2ccccc2Cl)c1C | 8.91µM* | 29.2% | 16.4µM* | ? | -12.2% | 16.4µM*
CN1CCC(NC(=O)c2n[nH]c3c2CN(C(=O)c2cccc(F)c2)CC3)CC1 | . | 6.7% | . | . | . | .
Cc1ccccc1NC(=O)Nc1ccccc1C(N)=O | -8.5% | -2.1% | ? | 9.7% | 9.7% | 10.3µM*
CN(N=O)c1ccc(/C=C/c2ccnc3ccccc23)cc1 | . | . | 5.62µM* | . | . | 7.94µM*
O=c1c2cnc3ncnn3c2ccn1CCc1c[nH]c2ccccc12 | . | -1.4% | . | . | . | .
CC(C)(C)c1ccc(S(=O)(=O)NCC(=O)Nc2sc3c(c2C(N)=O)CCCC3)cc1 | -23.5% | 16.4% | ? | 10.0% | ? | 0.6%
O=C1C=C(Nc2ccc(O)cc2)CC(c2ccco2)C1 (stereo not drawn) | ? | -12.7% | 23.1µM* | -1.3% | 13.1% | 20.6µM*
COc1cc(C)nc(-n2nc(C)cc2OC)n1 | 3.16µM* | -6.4% | -0.8%[21.1 µM] | ? | 0.1% | 4.8%[21.1 µM]
O=C(Nc1cccc(S(=O)(=O)N2CCOCC2)c1)c1cccc(S(=O)(=O)N2CCCC2)c1 | . | 7.6% | -29.9% | . | -17.9% | -13.1%
N#C/C(=C/C=C/c1ccccc1)C(=O)Nc1ccc(N2CCOCC2)cc1 | . | -22.4% | . | . | . | .
COc1ccc(C[C@@H]2OC3(C=CC(=O)C=C3)O[C@H]2Cc2ccc(OC)cc2)cc1 | . | . | 0.366µM* | . | . | 0.411µM*
CC(C)c1noc(C2CCCNCCC(=O)NCC2)n1 (stereo not drawn) | . | 7.6% | . | . | . | .
O=C(Nc1ccc(O)c(-c2nc3ccccc3o2)c1)C1(c2ccc(Br)cc2)CCCC1 | 6.31µM* | -2.1% | 13µM* | 5.62µM* | 9.4% | ?
COc1ccc(C(C)NC(=S)NCc2ccc(F)cc2)cc1 (stereo not drawn) | 5.62µM* | ? | ? | 1µM* | 3.1% | 18.4µM*
CCCOc1ccc(C(=O)CCNC(Cc2c[nH]c3ccccc23)C(=O)O)cc1 (stereo not drawn) | ? | . | 7.31µM* | ? | 15.2% | 4.61µM*
Cc1ccc2[nH]cc(C(C(=O)O)N3CCN(c4ccc(F)cc4)CC3)c2c1 (stereo not drawn) | . | -8.4% | . | . | . | .
Cc1ccc(-n2ncc3c(Nc4cccc(C(F)(F)F)c4)ncnc32)cc1C | . | 5.4% | ? | . | . | 20.6µM*
COc1ccccc1C(=O)ON=C1c2ccccc2-c2ccccc21 | 36.7%[10 µM] | -14.4% | 23.1µM* | ? | ? | -26.6%
C#CCN(C[C@@H]1[C@@H](OC(=O)NCc2ccc(OC)c(OC)c2)[C@@H](OC(=O)NCc2ccc(OC)c(OC)c2)Cn2c(=O)ccc(=O)n21)S(=O)(=O)c1ccc(C)cc1 | . | 78.7% | 14.6µM* | . | . | 16.4µM*
CCOC(=O)c1[nH]c(C)c(C(=O)OCC)c1C | -2.8% | 14.8%[57.4 µM] | 0.4% | 2.9% | ? | 0.6%
Nc1ccc(S(=O)(=O)c2cc(O)c3ccccc3c2O)cc1 | . | ? | 2.31µM* | . | . | 1.46µM*
Cc1ccc(S(=O)(=O)NCCc2nnc3ccc(SCc4ccc(Cl)cc4)nn23)cc1 | . | 5.8% | . | . | . | .
COC(=O)[C@@H]1Cc2c([nH]c3ccccc23)[C@H]2C[C@@H](NCCN(C)C)C[C@@H](c3ccc(F)cc3)N21 | . | 7.0% | . | . | . | .
COC(=O)c1c(NC(=O)c2ccc(N(C)S(=O)(=O)c3ccc(C)cc3)cc2)sc2c1CCCC2 | 1.6% | 0.5% | ? | 4.5% | -13.4% | -16.1%
Cc1ccc(NC(=O)C2(C)CCCCC(=O)N2)cc1 (stereo not drawn) | . | 13.5% | . | . | . | .
SMILES | RORg inh | 12-LOX inh | DT40 TDP1 no CPT | VP16 counter | ELG1 repair inh | DT40 TDP1 CPT
CCCCC[C@H]1CN(Cc2ccccc2)C(=O)[C@@H]1CC(=O)NCc1ccccc1 | 33.6% | -12.6% | 14.1µM* | 0.0% | 7.8% | 11.2µM*
CCN(CC)CCCNC(=O)CCNc1nc(Cl)nc2nc[nH]c12 | . | -39.0% | . | . | . | .
COc1ncnc2c1sc1nc(-c3ccccc3)c3c(c12)CCCC3 | 1.9% | -6.8% | -15.3% | -8.2% | 5.3% | ?
O=C(NC(=S)N1CCN(c2ccc(Cl)cc2[N+](=O)[O-])CC1)c1ccco1 | 0.282µM* | -11.6% | ? | 0.251µM* | -4.5% | ?
COC(=O)c1ccc(OCC(O)Cn2cnc3cc(C)c(C)cc32)cc1 (stereo not drawn) | . | 5.4% | 9.2µM* | . | . | ?
O=C(c1ccccc1)N1CC2(CCCN2CC2CC2)Cc2ccccc21 (stereo not drawn) | . | -0.3%[6.33 µM] | . | . | . | .
CCN(C(=O)CSc1nc(-c2ccc(C(C)C)cc2)no1)c1cccc(C)c1 | . | -17.5% | ? | . | . | 14.6µM*
O=C(Nc1nnc(-c2ccncc2)o1)c1ccccc1F | ? | -12.9% | -11.2% | 10µM* | -9.3% | ?
O=C(Nc1ccc(F)cc1)c1oc2ccccc2c1NC(=O)C1CCCCC1 | . | -16.1% | 29.1µM* | . | . | ?
CCN1C(=O)[C@H]2[C@@H](c3ccc(OC)cc3)N[C@]3(CCCN(Cc4ccc(C(F)(F)F)cc4)C3=O)[C@H]2C1=O | . | 31.6µM* | 18.4µM* | . | . | ?
CSc1ccc(-c2nc(CN3CCN(C(C)=O)CC3)c(C)o2)cc1 | . | 0.9% | . | . | . | .
COC(=O)COc1ccc2c(c1)oc(=O)c1ccccc12 | . | -113.2% | . | . | . | .
O=C(N/N=C/c1ccc(Oc2ccccc2)cc1)c1cccs1 | . | 23.6% | . | . | . | .
